Drawing on PubChem BioAssay AID1508600 (Functional Genomics Laboratory (NCATS/FGL), 2020), this text covers z-score for 108 sequences.

The whole screen tested about 53,000 sequences, of which about 3,700 (7%) were called active. This is one part of a sample in which actives are shown more often than they occur. Values without a mark were called inactive.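 The calls were made as follows: active = gene knockdowns whose robust z-score for IL-1 alpha signal is at least 2 or at most -2, so actives lie on both sides; inactive = the rest.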

The assay in a line: Components of the Cytosolic LPS Sensing Pathway: Gene Identification via Genome-wide siRNA Screen.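 Also: robust z of the log signal after scaling to non-targeting control siRNA wells of the plate.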 The conditions noted are these: RAW264.7 macrophages, IL-1a HTRF, actives lie on both sides, screened at 100 nM (by protocol), cells primed 5 h with Pam3CSK4 first. In outline:
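Mouse macrophage line RAW264.7 is transfected with siRNA (100 nM final), grown 48h, primed with TLR ligand Pam3CSK4 5 h and given intracellular LipidA 24 h. IL-1a in supernatant is read by HTRF and viability by luminescence.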
For orientation: In TR-FRET formats the signal depends on donor and acceptor labels being close together.
For GCAACAAUGUGGUUCCUAUTT against Rab11a, the z-score was 0.616.

For the sequence GGUAAAUGAUCUGAAAAUGTT against Rps6ka6, the z-score is -0.46. Next, GCAAUGGACUGACAUGUCATT against Csdc2: -0.339; GGGAAGUUCAUAUUGAUCCTT against Gsdma: 0.691; CGAACAUGUACAACAAAGATT against Cacna2d3: -0.181.

Regarding GGUUGAAUCCUAAGAAUGUTT against Edc3, the z-score is 0.39. The result for GGACGUGUAGCUUGGAAUATT against Rnf26 reads 5.33 (active). The result for GGACGAACUCAUCAACAGUTT against Gtf2ird1 reads -0.00436; that for GGAAAAUCUCCGUUGUCUCTT against Acin1, -2.76 (active). With GGCUCAGGACUUUGUCUACTT against Lhx4, the z-score is -1.19. Next, GGCCGACCUUUCUAUCAAUTT against Rasip1: -0.0174; GGUUUUUCUGAGUUUCCGUTT against Il4i1: -1.03.

For the sequence GGUAUUUAUGAAGCACACATT against Clcn3, the z-score is 0.451. The result for CCAUAGCAGGGAAGAUUUUTT against Kcnd2 reads 3.78 (active); that for GUUGCCAGAUUUGGAUAUUTT against Abcg5, 0.664; that for GCAAAGGAUCCAAUUUUAGTT against Rnf227, 1.28.

With CCUAGACAAAGUUUCAAACTT against Xrcc4, the z-score was -0.662. Next, GGAAUAAGGAAGUUAUUGGTT against Olfr706: -0.356.

In the case of GGUCUUCAGACCAGAAACATT against Hsd3b2, the z-score was -3.19 (active). The result for GGCUUGAAUAUUAAAGUGATT against Arhgef19 reads -0.505; that for CCUACAACGAACGGGAGAATT against Dpm1, 0.408; that for GGGUGUGAAGUCAUGGUAUTT against Trmt9b, 0.503. Next, GGUGUCCAUGCUAGCUGUATT against Best2: 2.97 (active). The result for UGGUACCACCAUUUUUACCTT against Olfr452 reads -1.2. For the sequence CCAUUCUUAUUGUUGAGAATT against Nek9, the z-score was -0.793. Next, GGAGGCUUAUCCUAAAAAGTT against 6330444E15Rik: -1.02. Consider CGUGGUAGACACUGUGGUATT against Plin1, for which the z-score was 1.61. For GGGAAAGAGAAAUUUAAAGTT against Kcne4, the z-score was 1.3. As for CCUUAUGGAUUUAGCAUCATT against Lamb3, the z-score was 0.917. For the sequence GGACACCAAAGUGAAUACATT against Cdhr5, the z-score was 0.122.

In the case of GAGCUUCUGGCUGAGAUAATT against Espn, the z-score is -0.388. Next, “GCCGCAUUGAGUACAUGGUTT against Ap1m1”: 1.9; GGACUUUAGUGACAGCUAUTT against Fam243: -0.233. As for CGGGAAAUUUCUAUUGGACTT against Akr1c12, the z-score was 0.312.

Take GGUCUUCGACACCAUUAACTT against Wipi2: the z-score was 0.947. The result for GGUCUGGAGACAAUCAUCATT against Rnf222 reads -2.47 (active). With GCUUAUUCCCAGGAGACCATT against Dmrtc2, the z-score is -0.764.

For the sequence GGAAUACUCCAGUAUCUCCTT against 9130401M01Rik, the z-score is -0.753. With GGUACAUGAUCAAUUUAGATT against Tspyl4, the z-score was 0.726. In the case of CCACACGUUCCAUUUCUCGTT against Hilpda, the z-score is -2.65 (active). The result for GGUGAAGAGCUUCUUGAUCTT against Zfyve27 reads -0.362; that for GGGAUAUCAAAGCAAAAAUTT against Rab8a, -0.578. The result for GGUCAUCCUCAAGAUGAAGTT against Zfp819 reads -2.82 (active); that for GCACUGUGAGUGGAUACUUTT against Slc5a3, 0.13; that for GGAUCCAUUUUGAGGAUUUTT against Vipr1, -0.056. The result for GCUGUGAUCUCAGUAUUCATT against Strbp reads 0.443; that for GCAUUUAGAAGAAUCCGCCTT against Hao2, 2.01 (active). As to GGAUGUGAUUGAUAUUGAATT against Cul7, the z-score is 1.63. Next, CGACCAUCUUUACUUUAUCTT against Cilk1: 1.61. Take GGAGCUCAUAGACCAGCUUTT against Necab3: the z-score was 0.371. Next, CGAGCUCAGGUGAGAAAUUTT against Pfpl: 0.924; CGACAACACAGUUAUUAUUTT against Pld1: 0.338; GGAUCUUGAUAGACUGAUGTT against Rhox5: 0.362.

Take GCCCUGAUGCAAGCUUGUGTT against Gprin3: the z-score is 0.193. Next, GGACAAGACCAUCUUCGAUTT against Sectm1a: 0.21; GGUGCUGAGGCUGAUUCUCTT against Capn15: 3.35 (active).

With GGGAAUAUCACAGGUGCCATT against Axl, the z-score was -0.737.

For GGUGAUAACUCCGGGCCAATT against Fam3b, the z-score is 2.32 (active).

In the case of GCGACUGACCUUCAAACUGTT against Piwil4, the z-score is 0.193.

For the sequence GGAUUUCAAAAACCACGUGTT against Snx1, the z-score was 1.14. Consider GGACUAAUUGGCCUCUGCUTT against Rpl22l1, for which the z-score is 0.638. Regarding GGUUUAUACUCAUAACCUGTT against Kifbp, the z-score was 2.03 (active). The result for GCUUAAUCAACUGGUACUATT against Olfr19 reads -1.7. The result for GCCGUGAUCGACUUGAAUATT against U2af1 reads 0.763; that for GCCGUGGAUCGAAUAAUUCTT against Coq7, -1.03; that for GGAUUUAGAUCACUUGGAGTT against Tmem68, -0.811. Next, GGCAGAAGAAGAGUUCAACTT against Atp6v1e1: -1.1; GCCAGUCAUUAUAGUUAACTT against Slc47a1: 1.57. GCUUCAUCUUACCUACUCATT against Synb: the z-score was -0.825. Next, CGCGUGAUUGAUGUUUUACTT against Atxn10: 0.793. The result for GGACUGUCAUCUUCCUCAGTT against Ston2 reads -2.97 (active); that for GGGAUCAUUGCUGUCCUCUTT against Adora2b, -1.33. Next, “GCUGACUCCAUCCUAACAGTT against Cideb”: -2.6 (active); GGGUAGAAUGACUUUGGCCTT against Cldn2: 1.19; GCUACUCCCUGCAUAUUAGTT against Slamf9: -1.48.

Regarding CCACGUCCUCUACUUGUAUTT against Nmbr, the z-score is -0.813.

For GCUGAUAAACAUCAGCUACTT against Zdhhc23, the z-score was 4.01 (active). The result for GGUAGAAACAAAGAAAUAGTT against 9130023H24Rik reads -0.183. For the sequence GGGUUUCUGUUUGAUUCCATT against Gria1, the z-score is -0.747. As for GCCAAACUAUCAGAGAUGGTT against Slc38a7, the z-score is 0.0528. For the sequence GGCAGAGAUGGUGUUGAUGTT against Col1a2, the z-score was -0.342. As to GGUGUUUUAAGAUUGAAUGTT against Ccn1, the z-score is 0.782. The result for GGAUUGAAACAGAUGAGAGTT against Gtf2e1 reads 0.833; that for GGACGAAAUCUUGUCUGAUTT against Atg4b, 2.59 (active). The result for GGGAAGUUUCUUGAAGCACTT against Rfxank reads 0.103; that for GCGAGUUGUUUCCAUAGUUTT against Gpr22, -0.388. The result for GGAACAAGGAUGUAAAAUUTT against Olfr1090 reads -0.751; that for GGUAGCACUUUGUAUUUUATT against Spg7, 0.575; that for GGACAUAAAACUUUUCAGUTT against Foxf2, 1.02. In the case of GGGUUAUCCGUAUGUUUUCTT against Olfr557, the z-score is 0.964.

With GGAAAAGGAAUUCUCCAGATT against Atrip, the z-score is 0.624.

On to GCCUUACUGACUCGUGUCCTT against Ccp110, for which the z-score was -2.33 (active). As for CGGAUUACAAACCAUAAAATT against Mex3b, the z-score was -0.497.

As for GGUUUCUUAGAUUAGCUAGTT against Map3k12, the z-score was 0.445. The result for GGCAUGUUUCUUGACUUAATT against Coil reads 0.122; that for GGCUGUCACCCUACAUGACTT against Uba1, 0.0469.

Take GGACAAACAGGGAGAAAGATT against Mogat2: the z-score was -0.091. Next, GGCAGCAAGUUUUUUAAUCTT against Cap1: 0.464.

In the case of GGUCUGAGCUUCCAAUAACTT against Reep5, the z-score is 0.183. For GGAUCAAUCCACAGACGACTT against Dbr1, the z-score was 1.56. The result for GGAUCAUUCCUUUGGUUAGTT against Fabp5 reads -1.34; that for GGAUCACUAACUUUUCCAATT against Trpc3, 3.46 (active); that for CCAUAUAUGAUAGGAAACUTT against Pon2, -0.288.

Regarding GGAAAGGCUCAAUGAGAGCTT against Nipa2, the z-score is -3.3 (active). Next, GGCUUUCAGUUAUUUGACATT against Zfp709: -0.636. The result for GGCUGAGAAUGCAAGAAUGTT against Krt32 reads -0.446. As for GGAGCAGUAUAUCCUACAUTT against Olfr510, the z-score was 2.82 (active). The result for CCAUAUGAGAAGAUGACACTT against Pdcl2 reads -1.39.
